Source: PubChem BioAssay (Tox21)
Records with an inconclusive call do not appear. Activity calls are given as the source filed them. Unless noted, the call rests on the fitted dose curve; in most records, active means well fitted curve in the direction sought with a large enough effect in the repeat runs; inconclusive means weak or mixed curves; inactive means no such curve, though single readings can be large; an effect the other way counts as inactive or inconclusive.

Columns and labels:
[1] = qHTS assay to identify aromatase inhibitors - cell viability counter screen (AID 743084);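 further: cells stimulated with testosterone during compound exposure; nearly all actives have a fitted effect of over 55% in size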
[2] = biological target: Aryl hydrocarbon receptor (Homo sapiens) (UniProt P35869); test: qHTS assay to identify small molecule that activate the aryl hydrocarbon receptor (AhR) signaling pathway (AID 743085);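 further: HG2L7.5c1 human HepG2 liver cells with stably integrated DRE-driven firefly reporter; series mostly up to about 70 µM; nearly all actives have a fitted effect of over 15% in size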
Chain of Aryl hydrocarbon receptor (Homo sapiens) (P35869 whole entry, looked up): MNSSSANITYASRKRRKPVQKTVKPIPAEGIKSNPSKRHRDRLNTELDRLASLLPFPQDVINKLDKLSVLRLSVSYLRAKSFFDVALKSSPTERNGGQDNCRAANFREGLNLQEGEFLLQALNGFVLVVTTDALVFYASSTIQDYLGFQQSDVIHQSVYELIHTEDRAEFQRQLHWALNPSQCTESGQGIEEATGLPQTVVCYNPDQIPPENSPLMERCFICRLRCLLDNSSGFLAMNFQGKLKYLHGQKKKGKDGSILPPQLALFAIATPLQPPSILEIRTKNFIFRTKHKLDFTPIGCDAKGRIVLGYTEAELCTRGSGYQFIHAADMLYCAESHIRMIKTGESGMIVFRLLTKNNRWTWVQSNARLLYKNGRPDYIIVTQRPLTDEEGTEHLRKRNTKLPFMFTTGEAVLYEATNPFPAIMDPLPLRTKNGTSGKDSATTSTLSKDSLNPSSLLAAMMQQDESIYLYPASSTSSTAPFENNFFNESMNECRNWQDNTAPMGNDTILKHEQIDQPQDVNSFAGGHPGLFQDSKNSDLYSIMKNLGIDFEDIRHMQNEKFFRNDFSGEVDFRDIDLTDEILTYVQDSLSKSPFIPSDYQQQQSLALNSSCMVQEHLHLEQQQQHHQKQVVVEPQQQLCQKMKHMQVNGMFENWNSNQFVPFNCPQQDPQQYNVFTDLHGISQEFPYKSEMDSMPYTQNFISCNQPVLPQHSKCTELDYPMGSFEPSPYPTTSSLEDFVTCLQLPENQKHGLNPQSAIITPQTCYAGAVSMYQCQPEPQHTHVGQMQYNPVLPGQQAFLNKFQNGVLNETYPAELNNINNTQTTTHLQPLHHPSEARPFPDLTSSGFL
Summary of the method: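 Luminescence read-out: ONE-Glo reagent, 30 min at room temperature, in HG2L7.5c1 HepG2 reporter cells treated 24 h at 37C. Viability was measured beforehand by CellTiter-Fluor fluorescence after 30 min at 37C.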

[3] = qHTS assay to identify small molecule that activate the aryl hydrocarbon receptor (AhR) signaling pathway - cell viability counter screen (AID 743086);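 further: HepG2 liver cells carrying the AhR DRE luciferase reporter; series mostly up to about 70 µM; nearly all actives have a fitted effect of over 45% in size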
Summary of the method: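 HepG2-AhR-luc (HG2L7.5c1) cells, 4000/well, were preincubated 5 h at 37C, exposed to compound in qHTS format for 24 hr at 37C, then given CellTiter-Fluor for 30 min; viability was read as fluorescence in the reporter wells.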

[4] = biological target: Peroxisome proliferator-activated receptor gamma (Homo sapiens) (UniProt P37231); test: qHTS assay to identify small molecule antagonists of the peroxisome proliferator-activated receptor gamma (PPARg) signaling pathway (AID 743191; calls by dose curve; further: series mostly up to about 63 µM; nearly all actives have a fitted effect of over 30% in size)
Chain of Peroxisome proliferator-activated receptor gamma (Homo sapiens) (P37231 whole entry, looked up): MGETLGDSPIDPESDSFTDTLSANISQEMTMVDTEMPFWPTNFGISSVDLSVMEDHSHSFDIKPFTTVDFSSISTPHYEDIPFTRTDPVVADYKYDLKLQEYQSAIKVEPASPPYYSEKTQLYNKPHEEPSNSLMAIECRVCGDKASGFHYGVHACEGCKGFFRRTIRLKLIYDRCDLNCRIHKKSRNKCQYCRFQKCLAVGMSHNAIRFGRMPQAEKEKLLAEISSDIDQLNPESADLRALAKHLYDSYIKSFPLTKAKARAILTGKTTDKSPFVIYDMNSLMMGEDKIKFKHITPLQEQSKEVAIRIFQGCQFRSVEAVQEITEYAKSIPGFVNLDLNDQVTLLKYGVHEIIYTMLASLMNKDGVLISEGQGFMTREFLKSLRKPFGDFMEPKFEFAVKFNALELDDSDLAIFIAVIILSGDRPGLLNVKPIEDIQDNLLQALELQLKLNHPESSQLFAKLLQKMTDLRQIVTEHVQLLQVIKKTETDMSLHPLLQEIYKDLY
Summary of the method: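 GeneBLAzer PPARg UAS-bla HEK293H cells carrying a UAS-driven beta-lactamase reporter were plated at 3000 cells/well, preincubated 5 h at 37C, then given compound for 17 h at 37C; LiveBLAzer B/G FRET substrate was read after 1 h at room temperature.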

[5] = qHTS assay to identify small molecule antagonists of the peroxisome proliferator-activated receptor gamma (PPARg) signaling pathway - cell viability counter screen (AID 743194); settings: Potency: co-treated with 50 nM rosiglitazone unless noted; further: nearly all actives have a fitted effect of over 55% in size
Summary of the method: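 PPARg-UAS-bla HEK293H cells were plated, rested 5 h at 37 C, then treated with compounds plus rosiglitazone (50 nM final) for 17 h at 37 C; viability was then read by CellTiter-Glo luminescence after 30 min at room temperature.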

[6] = qHTS assay for small molecule agonists of the antioxidant response element (ARE) signaling pathway (AID 743202; active means well fitted activation curve with a large enough effect in the signal ratio in the repeat runs, not every such curve was filed as active; the % refers to the signal ratio)
Summary of the method: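 Compounds delivered in DMSO to ARE-bla HepG2 cells (2,000 cells/well, pre-incubated 5 h) and left 16 h at 37 C. LiveBLAzer B/G FRET substrate then added for 2 h at RT before fluorescence reading.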

[7] = qHTS assay for small molecule agonists of the antioxidant response element (ARE) signaling pathway - cell viability counter screen (AID 743203; calls by dose curve; further: nearly all actives have a fitted effect of over 55% in size)
Summary of the method: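 Following 16 hrs of compound treatment at 37C, HepG2 cells with an ARE-controlled beta-lactamase gene were lysed with CellTiter-Glo. Luminescence was read after 30 min at room temperature.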

[8] = qHTS assay for small molecule activators of the heat shock response signaling pathway - cell viability counter screen (AID 743209); further: nearly all actives have a fitted effect of over 50% in size
Summary of the method: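 Readout: CellTiter-Glo luminescence, 30 min at room temperature. System: HSE-bla HeLa cells, 1500/well, plated overnight. Treatment: compounds in DMSO, 5 h at 37 C.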

[9] = qHTS assay for small molecule activators of the heat shock response signaling pathway (AID 743210; active means well fitted activation curve with a large enough effect in the signal ratio in the repeat runs, with a control signal flat, not every such curve was filed as active; the % refers to the signal ratio;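 further: HeLa cells with beta-lactamase reporter driven by heat shock elements; series mostly up to about 63 µM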)
Summary of the method: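 Reporter gene assay: HeLa cells stably bearing an HSE-bla construct, compound treatment 5 h at 37 C, LiveBLAzer substrate 2.5 h at RT, fluorescence intensity.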

[10] = qHTS assay to identify small molecule agonists of the peroxisome proliferator-activated receptor delta (PPARd) signaling pathway - cell viability counter screen (AID 743211); further: nearly all actives have a fitted effect of over 55% in size
Summary of the method: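 Read-out: CellTiter-Glo luminescence, 30 min RT, measured in the same wells as the beta-lactamase reporter. Cells: GeneBLAzer PPAR delta UAS-bla HEK293H, 3000 cells/well, compound exposure 17 h at 37C.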

[11] = biological target: Peroxisome proliferator-activated receptor delta (Homo sapiens) (UniProt Q03181); test: qHTS assay to identify small molecule agonists of the peroxisome proliferator-activated receptor delta (PPARd) signaling pathway (AID 743212; calls by dose curve)
Chain of Peroxisome proliferator-activated receptor delta (Homo sapiens) (Q03181 whole entry, looked up): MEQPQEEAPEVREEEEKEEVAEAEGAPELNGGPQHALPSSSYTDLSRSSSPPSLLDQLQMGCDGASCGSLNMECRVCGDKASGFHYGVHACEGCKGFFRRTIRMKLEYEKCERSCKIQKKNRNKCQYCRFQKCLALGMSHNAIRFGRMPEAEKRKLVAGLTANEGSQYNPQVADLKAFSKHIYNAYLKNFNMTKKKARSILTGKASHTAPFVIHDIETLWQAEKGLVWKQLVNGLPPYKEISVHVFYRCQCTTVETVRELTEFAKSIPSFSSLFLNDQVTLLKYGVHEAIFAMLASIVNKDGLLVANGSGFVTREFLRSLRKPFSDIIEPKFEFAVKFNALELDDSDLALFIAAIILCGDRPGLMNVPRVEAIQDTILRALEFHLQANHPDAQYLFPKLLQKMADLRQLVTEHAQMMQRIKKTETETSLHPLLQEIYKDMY
Summary of the method: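 A PPARd-bla HEK293H line with beta-lactamase under an Upstream Activator Sequence is treated with compounds at 37 C. Substrate loading for 2 h at room temperature precedes the fluorescence measurement.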

[12] = qHTS assay to identify small molecule antagonists of the peroxisome proliferator-activated receptor delta (PPARd) signaling pathway - cell viability counter screen (AID 743213); further: nearly all actives have a fitted effect of over 50% in size
Summary of the method: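 HEK293H cells with the PPARd UAS-bla reporter, co-treated 17 h at 37 C with compounds and L165041 (300 nM final), were lysed with CellTiter-Glo. Luminescence indicated viable cell content.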

[13] = biological target: Peroxisome proliferator-activated receptor delta (Homo sapiens) (UniProt Q03181); test: qHTS assay to identify small molecule antagonists of the peroxisome proliferator-activated receptor delta (PPARd) signaling pathway (AID 743215; active means well fitted inhibition curve with a large enough effect in the signal ratio in the repeat runs, not every such curve was filed as active; the % refers to the signal ratio;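 further: cells stimulated with agonist L165041 at 300 nM final during compound exposure; series mostly up to about 62 µM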)
Summary of the method: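 HEK293H UAS-bla, PPARd; agonist L165041 300 nM final with cpd in DMSO; 37 C 17 h; FRET substrate, RT 2 h; fluorescence intensity.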

[14] = biological target: Bile acid receptor (Homo sapiens) (UniProt Q96RI1); test: qHTS assay to identify small molecule antagonists of the farnesoid-X-receptor (FXR) signaling pathway (AID 743217; active means well fitted inhibition curve with a large enough effect in the signal ratio in the repeat runs, not every such curve was filed as active; the % refers to the signal ratio)
Chain of Bile acid receptor (Homo sapiens) (Q96RI1 whole entry, looked up): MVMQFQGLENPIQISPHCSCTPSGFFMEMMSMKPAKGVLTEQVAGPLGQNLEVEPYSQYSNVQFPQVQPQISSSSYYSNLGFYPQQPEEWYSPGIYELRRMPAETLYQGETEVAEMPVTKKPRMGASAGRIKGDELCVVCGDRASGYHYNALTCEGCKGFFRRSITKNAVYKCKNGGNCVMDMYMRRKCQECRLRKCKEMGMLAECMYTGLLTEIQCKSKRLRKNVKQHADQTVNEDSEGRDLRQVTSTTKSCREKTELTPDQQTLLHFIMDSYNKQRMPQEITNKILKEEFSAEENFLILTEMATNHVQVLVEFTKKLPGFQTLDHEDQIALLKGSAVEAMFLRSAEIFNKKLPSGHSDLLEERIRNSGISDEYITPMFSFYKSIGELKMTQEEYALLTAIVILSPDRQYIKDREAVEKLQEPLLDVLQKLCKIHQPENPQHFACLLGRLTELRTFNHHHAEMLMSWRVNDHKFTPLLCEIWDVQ
Summary of the method: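 GeneBLAzer FXR-UAS-bla HEK 293T, CDCA-stimulated (50 uM final). Compound treatment 16 h, 37 °C. Detection: beta-lactamase cleavage of B/G FRET substrate, fluorescence.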

[15] = qHTS assay to identify small molecule agonists of the farnesoid-X-receptor (FXR) signaling pathway - cell viability counter screen (AID 743218); further: nearly all actives have a fitted effect of over 45% in size
Summary of the method: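 Parallel cytotoxicity test: compound-treated (16 h, 37 C) HEK 293T FXR-bla reporter cells were lysed with CellTiter-Glo and luminescence recorded.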

[16] = qHTS assay to identify small molecule antagonists of the farnesoid-X-receptor (FXR) signaling pathway - cell viability counter screen (AID 743221; active means well fitted cell-killing curve with a large enough effect in the repeat runs, not every such curve was filed as active; further: nearly all actives have a fitted effect of over 50% in size)
Summary of the method: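 HEK 293T FXR-bla cells, 5 h pre-incubation; compound + CDCA 50 uM final, 16 h, 37 C; beta-lactamase FRET read first, then CellTiter-Glo luminescence, 30 min RT.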

[17] = biological target: Vitamin D3 receptor (Homo sapiens) (UniProt P11473); test: qHTS assay to identify small molecule agonists of the vitamin D receptor (VDR) signaling pathway (AID 743222; calls by dose curve)
Chain of Vitamin D3 receptor (Homo sapiens) (P11473 whole entry, looked up): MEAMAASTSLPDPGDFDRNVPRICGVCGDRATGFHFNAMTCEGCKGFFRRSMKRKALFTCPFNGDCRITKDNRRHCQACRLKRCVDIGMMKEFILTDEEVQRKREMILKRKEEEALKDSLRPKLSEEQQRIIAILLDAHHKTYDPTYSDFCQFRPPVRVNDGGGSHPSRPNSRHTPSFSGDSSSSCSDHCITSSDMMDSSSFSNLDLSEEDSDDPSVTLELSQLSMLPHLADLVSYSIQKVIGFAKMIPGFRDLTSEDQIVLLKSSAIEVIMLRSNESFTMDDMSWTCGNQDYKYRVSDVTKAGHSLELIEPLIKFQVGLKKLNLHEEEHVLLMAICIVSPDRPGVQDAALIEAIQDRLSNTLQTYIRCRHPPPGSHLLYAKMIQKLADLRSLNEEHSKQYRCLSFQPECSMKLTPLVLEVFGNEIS
Summary of the method: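 In VDR-bla cells, compound-induced beta-lactamase expression is quantified by FRET substrate fluorescence. Treatment lasts 16 h at 37C; substrate develops 2 h at room temperature.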

[18] = biological target: Vitamin D3 receptor (Homo sapiens) (UniProt P11473); test: qHTS assay to identify small molecule antagonists of the vitamin D receptor (VDR) signaling pathway (AID 743223; active means well fitted inhibition curve with a large enough effect in the signal ratio in the repeat runs, not every such curve was filed as active; the % refers to the signal ratio)
Summary of the method: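 Beta-lactamase reporter read-out: FRET substrate fluorescence after 2 h at room temperature, following 16 h exposure of VDR-bla cells to test compound plus 3 nM (final) 1alpha,25-dihydroxyvitamin D3 agonist at 37C.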

[19] = biological target: Peroxisome proliferator-activated receptor gamma (Homo sapiens) (UniProt P37231); test: qHTS assay to identify small molecule agonists of the peroxisome proliferator-activated receptor gamma (PPARg) signaling pathway (AID 743094; active means well fitted activation curve with a large enough effect in the signal ratio in the repeat runs, not every such curve was filed as active; the % refers to the signal ratio)
Summary of the method: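 Compounds dissolved in DMSO were added to PPARg UAS-bla HEK293H cells for 17 h at 37C, and reporter expression was quantified by fluorescence intensity after 1 h with LiveBLAzer B/G FRET substrate.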

[20] = biological target: Bile acid receptor (Homo sapiens) (UniProt Q96RI1); test: qHTS assay to identify small molecule agonists of the farnesoid-X-receptor (FXR) signaling pathway (AID 743220; active means well fitted activation curve with a large enough effect in the signal ratio in the repeat runs, not every such curve was filed as active; the % refers to the signal ratio)
Summary of the method: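 Beta-lactamase reporter under UAS control in GeneBLAzer FXR HEK 293T cells (5000/well) measured with LiveBLAzer FRET substrate after 2 h at room temperature. Compound exposure lasted 16 h at 37C.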

Measured: Potency

CNC(=O)O/N=C(\C)C(C)S(C)(=O)=O (centres undefined)
not listed: [19] | [20]
inactive: all other assays above

CC(=O)C(Cl)C(=O)N(C)C (centres undefined)
not listed: [4] | [5] | [6] | [10] | [14] | [20]
inactive: all other assays above

Oc1ccc(Cl)c(Cl)c1
not listed: [4] | [5] | [6] | [10] | [14] | [18] | [20]
inactive: all other assays above

S=C=Nc1ccccc1
not listed: [6] | [11] | [13] | [18] | [19]
inactive: all other assays above

CCCCC(CC)COC(=O)c1ccccc1C(=O)OCC(CC)CCCC (centres undefined)
inactive: [1] | [2] | [3] | [19] | [7] | [13]

Brc1cccc(-c2ccccc2)c1
not listed: [4] | [11] | [12] | [13] | [19]
inactive: all other assays above

C#CC1(O)CCCCC1
not listed: [11] | [13] | [14] | [17] | [18] | [19] | [20]
inactive: all other assays above

N#CCCl
not listed: [6] | [9] | [11] | [13] | [19]
inactive: all other assays above
